Measurements published in PubChem BioAssay (Tox21).
Inconclusive results are not listed. Active and inactive are the calls of the source. Unless noted, calls come from the whole dose curve; as a rule, active = well fitted curve in the direction sought with a large enough effect in the repeat runs; inconclusive = weak or mixed curves; inactive = no such curve, though single readings can be large; an effect the other way counts as inactive or inconclusive.

How the values were obtained:
[1] = qHTS assay to identify small molecule agonists of the RXR signaling pathway - cell viability counter screen (AID 1159529); note: nearly all actives have a fitted effect of over 50% in size
In short: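 Compounds dissolved in DMSO were pinned onto HEK 293T cells carrying a beta-lactamase reporter under RXR-alpha control and incubated 16 hr. Cytotoxicity was then quantified by CellTiter-Glo luminescence.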

[2] = qHTS assay to identify small molecule antagonists of the retinoid acid receptor (RAR) signaling pathway - cell viability counter screen (AID 1159551); note: nearly all actives have a fitted effect of over 35% in size
In short: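 C3RL4 RARE-luciferase line; cpds + retinol 1 uM final, 6 h, 37 C/5% CO2; CellTiter-Glo ATP luminescence, 30 min RT.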

[3] = qHTS assay to identify small molecule antagonists of the retinoic acid receptor (RAR) signaling pathway (AID 1159552; note: nearly all actives have a fitted effect of over 50% in size)
In short: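 Test chemicals and DMSO controls were pin-transferred onto C3RL4 cells a day after seeding; retinol (1 uM final) followed at once. Luminescent reporter output was quantified after 6 hr of co-incubation and 30 min with detection reagent.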

[4] = qHTS assay to identify small molecule antagonists of the estrogen related receptor (ERR) signaling pathway from Tox21 library - cell viability counter screen (AID 1224834); note: nearly all actives have a fitted effect of over 30% in size
In short: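 Multiplexed viability counter screen in ERR cells: 17.5 h compound exposure at 37 C, CellTiter-Fluor added, 30 min at 37 C/5% CO2, fluorescence read.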

[5] = molecular target: Luciferin 4-monooxygenase (Photinus pyralis) (UniProt P08659); experiment: qHTS assay to identify small molecule inhibitors of firefly luciferase (AID 1224835); note: nearly all actives have a fitted effect of over 25% in size
In short: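 Inhibition of purified Photinus luciferase is measured by luminescence. Substrate levels (D-luciferin, ATP) sit at their KM values. Each compound is tested in a concentration series.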

[6] = qHTS assay to identify small molecule agonists of the constitutive androstane receptor (CAR) signaling pathway - cell viability counter screen (AID 1224836); note: nearly all actives have a fitted effect of over 45% in size
In short: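 23 h treatment, 37 C, 5% CO2. Cell line: HepG2 stably expressing hCAR with a CYP2B6-2.2kb construct. Co-treatment: PK11195, 0.75 uM final. Read-out: CellTiter-Fluor fluorescence intensity.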

[7] = qHTS assay to identify small molecule antagonists of the constitutive androstane receptor (CAR) signaling pathway - cell viability counter screen (AID 1224837); note: nearly all actives have a fitted effect of over 45% in size
In short: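 Read-out: CellTiter-Fluor fluorescence after 23 hr at 37 C/5% CO2. Cells: HepG2 double-stable for hCAR and CYP2B6-2.2kb. Compounds tested at 15 concentrations in the presence of CITCO, final concentration 50 nM.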

[8] = molecular target: Nuclear receptor subfamily 1 group I member 3 (Homo sapiens) (UniProt Q14994); experiment: qHTS assay to identify small molecule antagonists of the constitutive androstane receptor (CAR) signaling pathway (AID 1224838);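 note: HepG2 cells stably expressing hCAR with CYP2B6 luciferase reporter stimulated by CITCO; nearly all actives have a fitted effect of over 40% in size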
In short: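 Read-out: ONE-Glo luciferase luminescence after 30 min at room temperature. HepG2-CYP2B6-hCAR double-stable cells, compounds in 15-point titration plus 50 nM CITCO final, 24 h at 37 C/5% CO2.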

[9] = molecular target: Nuclear receptor subfamily 1 group I member 3 (Homo sapiens) (UniProt Q14994); experiment: qHTS assay to identify small molecule agonists of the constitutive androstane receptor (CAR) signaling pathway (AID 1224839);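 note: HepG2 cells stably carrying human CAR and a CYP2B6 luciferase reporter; nearly all actives have a fitted effect of over 15% in size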
In short: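 Compounds tested at 15 concentrations on HepG2 cells stably harbouring hCAR and CYP2B6-2.2kb reporter constructs, co-treated with PK11195 (0.75 uM final), 24 h at 37 C; luminescent reporter signal quantified.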

[10] = qHTS assay to identify small molecule antagonists of the estrogen related receptor signaling pathway with the pleiotropic PPARgamma coactivator (PGC) from Tox21 10K library - cell viability counter screen (AID 1224840; active = well fitted cell-killing curve with a large enough effect in the repeat runs, not every such curve was filed as active; note: nearly all actives have a fitted effect of over 40% in size)
In short: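 Fluorescence read-out of CellTiter-Fluor viability reagent, added after cells had been exposed to compound in DMSO for 17.5 h at 37 C; 30 min development at 37 C/5% CO2. Cells: PGC/ERR line, 2,000/well.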

[11] = qHTS assay to identify small molecule antagonists of the estrogen related receptor signaling pathway with the pleiotropic PPARgamma coactivator (PGC) from Tox21 10K library (AID 1224841; call rule not given here; note: actives are mostly falling curves and most rising ones were filed inactive; nearly all actives have a fitted effect of over 50% in size)
In short: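 Luminescence read-out (One-Glo luciferase reagent, 30 min at room temperature) from PGC/ERR cells exposed to DMSO-dissolved test compounds for 18 h at 37 C; cells, 2,000 per well, had been preincubated 6 h before compound transfer.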

[12] = qHTS assay to identify small molecule agonists of the estrogen related receptor signaling pathway with the pleiotropic PPARgamma coactivator (PGC) from Tox21 10K library (AID 1224842); note: nearly all actives have a fitted effect of over 15% in size
In short: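 Luminescence from One-Glo (30 min, room temperature) measured after PGC/ERR cells had 18 h at 37 C with pinned compound (23 nL in DMSO). Cells had been seeded at 2,000 per well and pre-incubated 6 h.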

[13] = molecular target: Thyrotropin receptor (Homo sapiens) (UniProt P16473); experiment: qHTS assay to identify small molecule agonists of the thyroid stimulating hormone receptor (TSHR) signaling pathway (AID 1224843; calls by dose curve; note: nearly all actives have a fitted effect of over 45% in size)
In short: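 Agonist activity read as cAMP rise via d2/cryptate HTRF competition, 1 h room-temperature detection, in HEK293 cells expressing TSHR. Fifteen-point titrations, each run in triplicate, with a 30 min room-temperature incubation beforehand.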

[14] = qHTS assay to identify small molecule agonists of the hypoxia (HIF-1) signaling pathway - cell viability counter screen (AID 1224844; calls by dose curve; note: nearly all actives have a fitted effect of over 50% in size)
In short: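 CellTiter-Glo luminescence read-out, 30 min RT, taken in the same wells as the beta-lactamase HRE reporter assay; HRE-bla ME-180 cells, 0.5% dialyzed FBS, 17 hr compound treatment at 37C, 5% CO2.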

[15] = qHTS assay to identify small molecule agonists of H2AX (AID 1224845; active = well fitted activation curve with a large enough effect in the signal ratio in the repeat runs, not every such curve was filed as active; the % refers to the signal ratio)
In short: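 Phospho-H2AX Ser139 measured by HTRF (ex 320 nm; em 665 and 620 nm) after 24 hr antibody incubation. Compounds, 15 concentrations, 0.76% DMSO, were applied to CHO-K1 cells for 3hr at 37C before lysis.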

[16] = qHTS assay to identify small molecule agonists of the hypoxia (HIF-1) signaling pathway (AID 1224846; active = well fitted activation curve with a large enough effect in the signal ratio in the repeat runs, not every such curve was filed as active; the % refers to the signal ratio)
In short: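 Beta-lactamase FRET read-out (CCF4-AM substrate) from ME-180 cells carrying an HRE-driven bla reporter, after 17 hrs compound exposure at 37C/5% CO2. Cells were seeded at 2,000 per well in 0.5% dialyzed FBS medium and preincubated 5 hrs.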

[17] = qHTS assay to identify small molecule agonists of H2AX - cell viability counter screen (AID 1224847; calls by dose curve; note: top concentration of the series differs between compounds; nearly all actives have a fitted effect of over 30% in size)
In short: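 Compounds tested at 15 concentrations were incubated 3 hr at 37C with wild-type CHO-K1 cells; cellular ATP-based luminescence (CellTiter-Glo) indicated viability.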

[18] = qHTS assay to identify small molecule antagonists of the estrogen related receptor (ERR) signaling pathway from Tox21 library (AID 1224848); note: nearly all actives have a fitted effect of over 50% in size
In short: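 Luciferase luminescence (ONE-Glo, 30 min room temperature) was the read-out. Cells of the NTP-supplied ERR line, 2,000 per well, were given 6 h at 37 C before compound addition in DMSO and 18 h exposure at 37 C.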

[19] = qHTS assay to identify small molecule agonists of the estrogen related receptor (ERR) signaling pathway from Tox21 library (AID 1224849; calls by dose curve; note: nearly all actives have a fitted effect of over 15% in size); settings: ERR reporter cell line, ONE-Glo luciferase, 18 h; at 92.4 µM (top of the series) unless noted
In short: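 Luminescence readout (ONE-Glo, 30 min RT) after 18 h compound exposure at 37 C of NTP-supplied ERR reporter cells; cells were plated 6 h before compound addition by pin tool.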

[20] = qHTS assay to identify small molecule agonists of the retinoic acid receptor (RAR) signaling pathway (AID 1159553)
In short: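 RARE-luc C3RL4 cells; overnight attachment 37 C/5% CO2; compound (DMSO) 6 hr; luciferase reagent, 30 min RT; luminescence read-out.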
% is set by controls: 0 for no effect and ±100 for the full control effect.

Thyrotropin receptor (Homo sapiens), sequence (P16473 whole entry, looked up): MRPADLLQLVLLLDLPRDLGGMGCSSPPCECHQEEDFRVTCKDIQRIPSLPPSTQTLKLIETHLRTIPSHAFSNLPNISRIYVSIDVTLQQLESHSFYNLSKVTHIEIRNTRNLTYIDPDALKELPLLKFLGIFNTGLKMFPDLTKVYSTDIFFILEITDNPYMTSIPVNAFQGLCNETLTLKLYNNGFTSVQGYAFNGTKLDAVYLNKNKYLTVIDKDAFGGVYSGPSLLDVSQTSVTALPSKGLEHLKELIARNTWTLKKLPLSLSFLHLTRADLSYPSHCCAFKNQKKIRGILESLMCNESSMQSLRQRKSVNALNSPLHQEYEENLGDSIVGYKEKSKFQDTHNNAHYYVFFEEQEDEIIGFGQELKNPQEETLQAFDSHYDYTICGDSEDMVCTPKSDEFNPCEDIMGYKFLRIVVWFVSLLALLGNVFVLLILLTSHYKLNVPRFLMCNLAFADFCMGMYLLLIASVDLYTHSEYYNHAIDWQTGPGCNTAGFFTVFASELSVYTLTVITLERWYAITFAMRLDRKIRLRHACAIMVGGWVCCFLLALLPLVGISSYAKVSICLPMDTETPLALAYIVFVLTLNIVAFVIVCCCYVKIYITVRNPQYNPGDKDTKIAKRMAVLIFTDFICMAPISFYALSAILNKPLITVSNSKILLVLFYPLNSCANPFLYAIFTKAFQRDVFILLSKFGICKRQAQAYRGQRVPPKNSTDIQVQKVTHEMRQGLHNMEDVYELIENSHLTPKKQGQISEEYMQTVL
Luciferin 4-monooxygenase (Photinus pyralis), sequence (P08659 whole entry, looked up): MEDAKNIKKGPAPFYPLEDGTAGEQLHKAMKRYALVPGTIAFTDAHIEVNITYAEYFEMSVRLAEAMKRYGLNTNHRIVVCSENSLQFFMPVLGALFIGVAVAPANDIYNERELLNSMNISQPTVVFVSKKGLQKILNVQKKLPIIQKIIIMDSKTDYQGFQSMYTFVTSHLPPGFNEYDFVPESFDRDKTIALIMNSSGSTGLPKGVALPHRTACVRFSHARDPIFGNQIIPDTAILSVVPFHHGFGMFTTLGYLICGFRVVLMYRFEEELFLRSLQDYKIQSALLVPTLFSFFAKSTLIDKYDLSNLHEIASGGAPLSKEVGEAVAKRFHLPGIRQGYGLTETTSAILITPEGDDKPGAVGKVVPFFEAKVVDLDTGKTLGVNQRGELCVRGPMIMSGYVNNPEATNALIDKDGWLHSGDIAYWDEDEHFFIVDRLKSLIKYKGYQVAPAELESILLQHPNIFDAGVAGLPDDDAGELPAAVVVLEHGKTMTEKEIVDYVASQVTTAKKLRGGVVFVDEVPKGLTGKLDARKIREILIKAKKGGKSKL
Nuclear receptor subfamily 1 group I member 3 (Homo sapiens), sequence (Q14994 whole entry, looked up): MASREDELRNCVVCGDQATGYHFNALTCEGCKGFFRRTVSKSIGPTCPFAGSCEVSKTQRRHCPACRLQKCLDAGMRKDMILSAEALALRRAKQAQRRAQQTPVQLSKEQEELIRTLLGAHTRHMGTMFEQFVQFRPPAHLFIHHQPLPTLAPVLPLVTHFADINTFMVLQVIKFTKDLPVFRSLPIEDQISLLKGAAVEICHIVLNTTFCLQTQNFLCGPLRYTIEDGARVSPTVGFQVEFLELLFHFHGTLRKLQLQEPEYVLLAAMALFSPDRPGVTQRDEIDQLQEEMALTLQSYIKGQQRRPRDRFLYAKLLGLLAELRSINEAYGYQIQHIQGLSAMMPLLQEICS

CCCCCCCCOCCC#N
inactive: Potency [1] | outcome [2] | outcome [3] | outcome [4] | Potency [5] | outcome [6] | outcome [7] | outcome [8] | Potency [9] | outcome [10] | Potency [11] | Potency [12] | Potency [13] | outcome [14] | outcome [15] | outcome [16] | outcome [17] | outcome [18] | activity change, positive = activation [19] 3%

NCC1CCC(C(=O)Oc2ccc(CCC(=O)O)cc2)CC1 (configuration not stated)
inactive: Potency [1] | outcome [2] | outcome [3] | outcome [4] | Potency [5] | outcome [6] | outcome [7] | outcome [8] | Potency [9] | outcome [10] | Potency [13] | outcome [14] | outcome [15] | outcome [16] | outcome [17]

CCCCC(CC)COC(=O)CC#N (configuration not stated)
inactive: Potency [1] | outcome [2] | outcome [3] | outcome [4] | Potency [5] | outcome [6] | outcome [7] | outcome [10] | Potency [11] | Potency [12] | Potency [13] | outcome [14] | outcome [15] | outcome [17] | outcome [18] | activity change, positive = activation [19] -0.23%

CNC(=O)c1c(I)c(NC(C)=O)c(I)c(C(=O)O)c1I
inactive: Potency [1] | outcome [2] | outcome [3] | outcome [4] | Potency [5] | outcome [6] | outcome [7] | outcome [10] | Potency [11] | Potency [12] | outcome [14] | outcome [15] | outcome [17] | outcome [18] | activity change, positive = activation [19] 2.26% [at 42.5 µM]

CCCCc1ccc(Cl)cc1
inactive: Potency [1] | outcome [2] | outcome [3] | Potency [20] | outcome [4] | Potency [5] | outcome [6] | outcome [10] | Potency [13] | outcome [14] | outcome [15] | outcome [16] | outcome [17]

NC(=O)CC[C@@H](N)C(=O)O
inactive: Potency [1] | outcome [2] | outcome [3] | Potency [20] | outcome [4] | Potency [5] | outcome [6] | Potency [9] | outcome [10] | Potency [11] | Potency [12] | Potency [13] | outcome [14] | outcome [15] | outcome [16] | outcome [17] | outcome [18] | activity change, positive = activation [19] 1.56% [at 42.5 µM]

Cc1ccccc1OCC(=O)O
inactive: Potency [1] | outcome [2] | outcome [3] | outcome [4] | Potency [5] | outcome [6] | outcome [8] | Potency [9] | outcome [10] | outcome [14] | outcome [15] | outcome [16] | outcome [17] | outcome [18] | activity change, positive = activation [19] 0.72%

N=C(N)N
inactive: Potency [1] | outcome [2] | outcome [3] | outcome [4] | Potency [5] | outcome [6] | outcome [8] | Potency [9] | outcome [10] | Potency [11] | Potency [12] | Potency [13] | outcome [14] | outcome [16] | outcome [17] | outcome [18] | activity change, positive = activation [19] 0.947% [at 42.5 µM]

COc1cc(S(N)(=O)=O)cc(C(=O)O)c1OC
inactive: Potency [1] | outcome [2] | outcome [3] | outcome [4] | Potency [5] | outcome [6] | outcome [7] | outcome [10] | Potency [13] | outcome [14] | outcome [16] | outcome [17]

CC[C@@]1(c2ccccc2)NC(=O)N(C)C1=O
inactive: Potency [1] | outcome [2] | outcome [3] | Potency [20] | outcome [4] | Potency [5] | outcome [6] | outcome [10] | Potency [11] | Potency [13] | outcome [14] | outcome [17] | outcome [18] | activity change, positive = activation [19] 3.28% [at 42.5 µM]

COC(=O)N/N=C/c1c[n+]([O-])c2ccccc2[n+]1[O-]
inactive: Potency [1] | outcome [2] | outcome [3] | outcome [4] | Potency [5] | outcome [6] | outcome [7] | outcome [8] | Potency [9] | outcome [10] | Potency [11] | Potency [13] | outcome [14] | outcome [16] | outcome [17] | outcome [18] | activity change, positive = activation [19] 16.4% [at 42.5 µM]

COCCCOc1cc(C[C@@H](C[C@H](N)[C@@H](O)C[C@H](C(=O)NCC(C)(C)C(N)=O)C(C)C)C(C)C)ccc1OC
inactive: Potency [1] | outcome [2] | outcome [3] | Potency [20] | outcome [4] | Potency [5] | outcome [6] | outcome [10] | Potency [13] | outcome [14] | outcome [15] | outcome [16]

CN(C)c1cc(NC(=O)CNC(C)(C)C)c(O)c2c1C[C@H]1C[C@H]3[C@H](N(C)C)C(=O)C(C(N)=O)=C(O)[C@@]3(O)C(=O)C1=C2O
inactive: Potency [1] | outcome [2] | outcome [3] | outcome [4] | Potency [5] | outcome [6] | outcome [8] | Potency [9] | Potency [11] | outcome [14] | outcome [16] | outcome [17] | outcome [18] | activity change, positive = activation [19] 1.19% [at 42.5 µM]
